High-throughput results deposited in PubChem BioAssay by National Center for Advancing Translational Sciences (NCATS).
Compounds with a hit are over-represented: about 9.5% of the library has one in this group of screens.
RE007 growth inh: less growth of the S. pombe RE007 Vpr strain | S. pombe RE007 Vpr strain, BacTiter-Glo ATP luminescence, 24 h | Potency, µM (series often up to 92.2 µM), inactives show top-dose activity change, negative = less growth, most hits filed as inhibitors | 360,000 compounds, 0.21% hits | AID 651644; active = well fitted falling curve with a large enough effect; inconclusive = small, poorly fitted or top-dose-only effect; inactive = no such curve, though single readings can be large or run the other way; note: potency is the fitted concentration of half-maximal effect; % is set by controls: 0 for no effect and ±100 for the full control effect; nearly all actives have a fitted effect of over 50% in size
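Fission yeast strain RE007, carrying one chromosomally integrated HIV-1 vpr copy, was seeded at OD 0.01 in PMG+AL medium with 23 nL pinned compound. After 24 h at 30 °C and 99% humidity, viability was read by BacTiter-Glo luminescence.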
Pf growth 48h: P. falciparum growth inhibition at 48 hours (one generation) | 310,000 compounds, 5.9% hits | P. falciparum luciferase growth in erythrocytes, 48 h | AID 504832 | Potency, µM (top dose mostly 28.7 µM), for the others: top-dose activity change, negative = inhibition, actives largely listed as inhibitors; active = well fitted inhibition curve with a large enough effect; inconclusive = small, poorly fitted or top-dose-only effect, or another doubt; inactive = no such curve, though single readings can be large or run the other way; note: potency is the fitted concentration of half-maximal effect; % is set by controls: 0 for no effect and ±100 for the full control effect
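Read-out is firefly luciferase luminescence from an integrated reporter in P. falciparum, so falling signal marks reduced parasite growth. Infected erythrocytes were at 2% hematocrit and 0.1% parasitemia (final) in Albumax-supplemented RPMI 1640.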
NS1 function inh: influenza NS1 inhibition; Potency, µM (highest dose often 46.1 µM), for inactives: at the top dose activity, positive = more growth; 270,000 compounds, 0.4% hits; AID 2326; note: potency is the fitted concentration of half-maximal effect; actives are rising curves; nearly all actives have a fitted effect of over 50% in size
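Read-out: OD600 growth recovery of NS1-expressing budding yeast. Cells grown overnight at 30C in -URA glucose medium, washed, resuspended and diluted 1:100 in 2% galactose assay medium, pH 6.0. Same strain lacking NS1 served as positive control.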
Pf growth 96h: P. falciparum growth inhibition at 96 hours | Potency, µM (titrated, usually from 28.7 µM), without a hit: at the highest dose activity change, negative = inhibition, usual class: inhibitors | P. falciparum luciferase reporter growth, 96 h | 320,000 compounds, 6.9% hits; active = well fitted inhibition curve with a large enough effect; inconclusive = small, poorly fitted or top-dose-only effect, or another doubt; inactive = no such curve, though single readings can be large or run the other way; note: potency is the fitted concentration of half-maximal effect; % is set by controls: 0 for no effect and ±100 for the full control effect
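Parasite growth measured via integrated firefly luciferase reporter in P. falciparum. Infected erythrocytes at 2% hematocrit, 0.05% parasitemia final were treated 96 hours at 37 C under 5% CO2, and luminescence was read.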
SARS PLP yeast: inhibitors of SARS-CoV papain-like protease in yeast; S. cerevisiae expressing SARS-CoV PLpro, growth rescue; 330,000 compounds, 0.19% hits; Potency, µM (doses to about 32.9 µM), without a hit: top-dose activity, positive = growth rescue, actives largely listed as activators; note: potency is the fitted concentration of half-maximal effect; 0% is about no effect; nearly all actives have a fitted effect of over 55% in size
Flu NS1 inh: influenza NS1 function inhibition validation; shares compounds with NS1 function inh; influenza NS1 function cell assay, 15-point titration; activity change, negative = inhibition, % at 32.9 µM; 1,400 tested, under 10 active; AID 492980; note: 0% is about no effect
Active calls of the source: *; u = inconclusive; x = not tested or not shown; [ ] = remark or other dose. Unless noted, calls come from the whole dose curve.

SMILES | RE007 growth inh | Pf growth 48h | NS1 function inh | Pf growth 96h | SARS PLP yeast | Flu NS1 inh
N#CC(C#N)=Cc1cccn1-c1ccc(S(N)(=O)=O)cc1 | 0.0% | -9.1% | u | -15.6% | 0.5% | -8.5
CC(C)CCSc1nc2c(c(=O)[nH]c(=O)n2C)n1CCCc1ccccc1 | 9.3% | 0.3% | u | 5.86µM* | -3.4% | -28.5
COc1cccc(/C=N/NC(=O)c2nc(-c3ccccc3)cc(-c3ccccc3)n2)c1 | 0.6% | 10.4µM* | u | 7.0% | 6.3% | -25.9
CCc1nc2ccc(C(=O)N3CCN(S(=O)(=O)CC)CC3)cn2c1N(CC)C(=O)NCCc1ccccc1 | -3.9% | x | x | x | x | x
Cc1cc(Nc2ccc([N+](=O)[O-])cc2)nc2ccccc12 | -12.8% | u | 3.6% | 26.1% | -2.2% | x
CN(Cc1ccccc1)C(=O)c1cccc(NC(=O)Cc2ccc(NC(=O)C3CCCN(C(=O)CCc4ccccc4)C3)cc2)c1 (stereo not drawn) | 0.1% | x | x | x | x | x
c1ccc(Cn2nnnc2C(c2ccccc2)N2CCN(c3nc4ccccc4s3)CC2)cc1 (stereo not drawn) | 12.9% | 7.4% | 10µM* | -2.3% | -2.3% | -14.4
CCOc1ccc2[nH]c(=O)c(CN(Cc3ccc(F)cc3)C(=O)c3ccco3)cc2c1 | 10.9% | -10.0% | 11.2µM* | x | -2.1% | -11.3
COc1ccc(N2CCN(C(c3cccs3)C(C)NC(=O)C(=O)N3CCCC3)CC2)cc1 (stereo not drawn) | 4.7% | u | 9.1% | -16.8% | 13.2% | x
Cc1ccsc1/C=C(\C(=O)c1ccc(OC(C)C)cc1)c1nc2ccccc2o1 | -5.7% | u | 14.1µM* | u | 5.5% | -29.0
C=CCN(c1ccc(C(=O)NCCN2CCOCC2)cc1)S(C)(=O)=O | 12.9% | 39.2% | -11.4% | -6.7% | 14.1% | x
Cc1c(N)c(C)c([N+](=O)[O-])c(C)c1[N+](=O)[O-] | -3.7% | 21.5% | 7.8% | 3.2% | 0.1% | x
COc1ccc(-c2cn[nH]c2N)c(OC)c1 | 1.4% | u | 8.91µM* | x | -6.6% | 1.4
COc1ccc(S(=O)(=O)Nc2ccc3c(c2)CC(=O)N([C@@H](C)CO)C[C@H](C)[C@@H](CN(C)S(=O)(=O)c2ccc(F)cc2)O3)cc1 | 0.5% | x | x | x | -12.0% | x
O=C(NNc1nc(-c2ccc(Cl)cc2)cs1)c1ccco1 | 217.2% | 11.7µM* | 3.16µM* | u | -30.1% | -6.0
Nc1c(/C=C2/C=CC(=O)C(O)=C2)c(=O)nc2sc(CC(=O)N3CCCCC3)nn12 | 8.0% | -7.7% | 14.1µM* | -4.5% | 11.2µM* | -11.0
CCN1CCN(CCNC(=O)c2ccc(CS(=O)(=O)c3c(Cl)cccc3Cl)o2)CC1 | -0.2% | x | u | 40.0% | -3.2% | -15.6
C/C(=N\Nc1ccccc1)c1c(O)n(Cc2ccccc2)c(=O)[nH]c1=O | 176.1% | -26.9% | 10µM* | -16.8% | -0.7% | -13.2
COc1ccc(CCN2C(=NC(=O)C(C)C)SC3CS(=O)(=O)CC32)cc1OC (stereo not drawn) | -2.4% | 0.5% | -1.9% | 14.0% | -0.4% | x
O=c1[nH]c(C2CCN(S(=O)(=O)c3cccc(Cl)c3)CC2)nc2c1nnn2Cc1ccccc1 | -2.1% | u | 24.9% | 21.4% | 4.7% | x
Cc1cc(C)nc(CCNC(=O)c2cc(COc3ccccc3)on2)n1 | -10.0% | -11.7% | -22.5% | u | -0.4% | x
Cc1cccc(NC(=S)N2CCC(NC(=O)c3ccco3)CC2)c1 | -8.5% | 5.1% | -6.3% | 3.9% | 3.0% | x
Cc1nc2nc(CSc3nnc(C)s3)cc(=O)n2[nH]1 | -9.4% | 32.1% | 7.94µM* | 44.2%[5.75 µM] | 0.8% | 3.4
COc1ccc(S(=O)(=O)Nc2cc(C(=O)NC3CCCCCC3)ccc2N2CCOCC2)cc1 | 13.6% | 11.1% | 10µM* | u | 14.1% | 1.1
CC1(C(=O)NS(=O)(=O)c2cccs2)CCN1C(=O)Cc1ccccc1 (stereo not drawn) | 13.1% | x | x | x | x | x
SMILES | RE007 growth inh | Pf growth 48h | NS1 function inh | Pf growth 96h | SARS PLP yeast | Flu NS1 inh
COC(=O)c1cc(C)sc1NC(=O)CSc1ncccn1 | 8.3% | 61.7% | -36.8% | 1.0% | -0.9% | x
O=C(/C=C/c1ccco1)NC(=S)Nc1cc(-c2nc3ccccc3s2)ccc1Cl | 2.2% | 39.8% | 10µM* | -12.8% | -1.4% | 2.8
Cc1cc(C)c(C#N)c(N2CCN(Cc3ccccc3)CC2)n1 | -6.1% | 0.1% | -2.7% | x | -0.6% | x
Cc1nc(SCc2nc3ccc(F)cc3[nH]2)c2oc3ccccc3c2n1 | x | x | x | x | -7.2% | x
CCOc1ccc(NC(=O)CSc2nc(NS(=O)(=O)c3ccc(C)cc3)cc(=O)[nH]2)cc1 | -12.6% | -10.2% | 0.3% | 94.1% | -4.7% | x
C[C@]12C[C@H](O)C3[C@@H](CCC4=CC(=O)CC[C@@]43C)[C@@H]1CC[C@@H]2C(=O)CO (stereo partly drawn) | x | x | -4.8% | x | x | x
COc1ccc(-c2nnc(SC(C(=O)c3c[nH]c4ccccc34)c3ccccc3)n2N)cc1OC (stereo not drawn) | 17.0% | 8.28µM* | 20µM* | u | 10.6% | u
COc1ccc(C2CC(c3ccccc3)=NN2C(=O)COC(=O)c2cc(S(=O)(=O)N3CCOCC3)ccc2Cl)cc1 (stereo not drawn) | -20.1% | u | 10µM* | u | -13.3% | 2.4
Cc1nc(N)c(C#N)c(-c2ccccc2)c1C | 21.4% | -1.0% | -6.2% | -11.3% | -1.9% | x
COc1ccc(NS(=O)(=O)c2ccc(OCC(=O)N3CCCC3)cc2)cc1 | 3.6% | -18.2% | u | x | 1.2% | 3.6
NC(=O)[C@H](Cc1cc2ccccc2s1)NC(=O)[C@@H]1CC2(CC(c3cccc(NC(=O)[C@@H]4CCC(=O)N4)c3)=NO2)CN1C(=O)/C=C/Sc1ccccc1 (stereo partly drawn) | -4.0% | 13.1µM* | 17.8µM* | u | -1.8% | 33.3
CCOc1ccccc1CNC(=O)CCCC(=O)n1nc(C)c2ccccc21 | 25.6% | 21.3% | u | -0.7% | 0.8% | u
COc1cccc(NC(=O)C(Sc2nnc(-c3ccncc3)n2-c2ccc(Cl)cc2)c2ccccc2)c1 (stereo not drawn) | -5.6% | u | 14.1µM* | u | 5.1% | 2.0
O=C(Nc1nc2ccc(S(=O)(=O)N3CCCCC3)cc2s1)c1ccncc1 | 4.6% | u | 10µM* | -18.8% | 0.6% | -28.3
CC1(C)Cc2c(sc3ncnc(NNC(=S)NCc4ccccc4)c23)CO1 | 1.8% | -19.2% | 11.2µM* | u | 1.1% | -7.7
O=C(O)c1cc(Cl)c2c(c1)[C@@H]1C=CC[C@@H]1[C@H](c1ccc(S(=O)(=O)N3CCOCC3)cc1)N2 | -4.5% | 4.9% | 14.1µM* | -8.1% | 27.4% | 29.6
CCOC(=O)c1[nH]ncc1CN1CCc2ccc(NC(=O)C3CCCO3)cc2C1 (stereo not drawn) | 6.0% | 2.7% | 0.1% | 28.2% | -5.3% | x
O=C1CCCC2=C1C(c1ccc(Br)cc1)c1c([nH]c(=S)[nH]c1=O)N2 (stereo not drawn) | 36.2% | -8.4% | 6.31µM* | u | 9.1% | 13.3
CCOc1ccc(S(=O)(=O)Nc2ccccn2)c2ccccc12 | -2.6% | -0.7% | 1.12µM* | u | -1.8% | -12.5
COc1ccc(-c2ccc3oc(-c4ccc(OC)cc4)c(-c4cc(OC)c(OC)c(OC)c4)c3c2)cc1 | 4.1% | x | x | x | x | x
COc1ccc(CN2C(=O)CC(=O)NC2=O)cc1 | -12.8% | 1.3% | 3.55µM* | 4.15µM* | -0.2% | 26.1
